G9a inh: blocks human histone lysine methyltransferase G9a | G9a H3K9 monomethylation, AlphaScreen, 2 h | Potency, µM (top dose mostly 102 µM), actives largely listed as inhibitors | hit rate 8.8% among 350,000; note: nearly all actives have a fitted effect of over 75% in size
Target sequence (Q96KQ7 913-1193 limits assumed): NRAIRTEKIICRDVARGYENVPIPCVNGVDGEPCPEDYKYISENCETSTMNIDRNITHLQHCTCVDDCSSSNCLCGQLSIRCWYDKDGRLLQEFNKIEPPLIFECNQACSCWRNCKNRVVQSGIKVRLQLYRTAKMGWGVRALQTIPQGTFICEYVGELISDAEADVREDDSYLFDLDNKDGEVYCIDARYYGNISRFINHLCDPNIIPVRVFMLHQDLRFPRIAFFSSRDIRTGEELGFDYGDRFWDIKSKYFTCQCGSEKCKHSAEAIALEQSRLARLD
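AlphaScreen read-out: biotin-H3K9 peptide (500 nM) methylation by 20 nM enzyme with 20 uM SAM, 2 h at room temperature after 15 min compound preincubation; anti-monomethyl H3K9 antibody plus donor/acceptor beads, 10 min dark.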
PLK1 PBD inh: blocks phosphopeptide binding to human PLK1 polo-box domain; AID 720504; Plk1 PBD binding of FITC phosphopeptide, fluorescence polarization; P53350; Potency, µM, hits mostly inhibitors; hit rate 2.8% among 360,000; note: series mostly up to about 57 µM; nearly all actives have a fitted effect of over 65% in size
Sfp PPTase inh: inhibitors of Bacillus subtilis Sfp phosphopantetheinyl transferase; Potency, µM, actives largely listed as inhibitors; Biochemical Sfp PPTase activity, qHTS; hit rate 3.5% among 310,000; Q9F4F7;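 note: the enzyme is Sfp with the accession as filed and its product quenches rhodamine fluorescence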
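Sfp 15 nM + cpd, 15 min RT; start w/ rhodamine-CoA 5 uM, BHQ-2-YbbR 12.5 uM (final); 50 mM Hepes pH 7.6, 10 mM MgCl2, 0.01% NP-40, 0.01% BSA; read 525/598 nm at 0 and 30 min.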
HP1b chromo inh: HP1-beta chromodomain-methylated histone interaction inhibition | AlphaScreen HP1-beta / biotin-H3K9me3 peptide binding | P83916 | AID 540317 | Potency, µM (highest dose often 114 µM), most hits filed as inhibitors | hit rate 0.56% among 390,000; note: nearly all actives have a fitted effect of over 70% in size
Target sequence (P83916 whole entry, looked up): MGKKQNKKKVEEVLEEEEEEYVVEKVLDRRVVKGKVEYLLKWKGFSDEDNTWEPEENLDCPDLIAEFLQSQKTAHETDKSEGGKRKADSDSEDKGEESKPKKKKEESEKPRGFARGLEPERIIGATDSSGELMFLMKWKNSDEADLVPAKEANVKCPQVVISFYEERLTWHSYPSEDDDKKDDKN
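AlphaScreen: HP1-beta (50 nM) preformed 30 min with biotin-H3(1-18)K9me3 peptide (50 nM) in PBS pH 7.4, 0.01% Tween-20. Compound added for 30 min at RT, then streptavidin donor/nickel chelate acceptor beads (10 ug/mL) for 30 min.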
JMJD2A Tudor inh: blocks the human JMJD2A Tudor domain | O75164 | AlphaScreen JMJD2A-Tudor / H3K4me3 peptide binding | Potency, µM (series often up to 114 µM), actives largely listed as inhibitors | hit rate 4.4% among 390,000 | AID 504339; note: nearly all actives have a fitted effect of over 50% in size
BAZ2B block: BAZ2B (human) inhibition; Q9UIF8; AlphaScreen BAZ2B-H3K14Ac peptide displacement; Potency, µM (titrated, usually from 114 µM), most hits filed as inhibitors; hit rate 4.4% among 360,000; note: nearly all actives have a fitted effect of over 60% in size
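AlphaScreen luminescence quantifies BAZ2B engagement of H3K14Ac peptide; the protein and biotinylated peptide are both at 50 nM final, buffer PBS pH 7.4 with 0.01% Tween-20, all steps at room temperature.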
Numbers stand for hits; n = inactive; u = inconclusive; x = no result shown; ! = a repeat was not active; [ ] = dose if it differs, or a comment. In the library only some 12% were active in any assay of this set; here they are far more common. Calls come from the whole dose curve; as a rule, active = well fitted curve in the direction sought with a large enough effect; inconclusive = small, poorly fitted or top-dose-only effect, or another doubt; inactive = no such curve, though single readings can be large; an effect the other way counts as inactive or inconclusive.

SMILES	G9a inh	PLK1 PBD inh	Sfp PPTase inh	HP1b chromo inh	JMJD2A Tudor inh	BAZ2B block
COCCN(C(=O)COC(=O)Cc1coc2cc3c(cc12)CCC3)c1c(N)n(Cc2ccccc2)c(=O)[nH]c1=O	39.8µM	n	x	u	44.7µM	50.1µM
COc1ccccc1C(CNC(=O)C(C)Oc1ccc(Br)cc1)N1CCCC1 (centres undefined)	u	n	x	n	n	n
COc1ccc([C@]23Cc4cc(OC)c(OC)cc4C(O2)c2c(c4ccccc4oc2=O)O3)cc1	u	x	n	x	x	10µM
O=C(NCS(=O)(=O)c1ccccc1)c1ccccc1	50µM	n	n	n	n	n
Cc1ccc(C(OCC(O)CN2CCCCC2)c2ccccc2)cc1 (centres undefined)	n	n	n	n	n	n
CCOc1ccc(N(CC)C(=O)CCS(=O)(=O)c2cccc3nonc23)cc1	n	n	n	n	n	n
O=C(N/N=C/C1CC=CCC1)c1ccccc1O (centres undefined)	n[12.7 µM]	n	n	n	n	n
CCOC(=O)C1CCN(C(=O)C2CCCN(c3ncnc4c3nc3n4CCCCC3)C2)CC1 (centres undefined)	n	n	n	n	n	n
CCOC(=O)N1CCC(NC(=O)CCCN2C(=O)CSc3ncccc32)CC1	n	n	n	n	n	n
CCn1c(=O)c2sccc2n2c(CCC(=O)NCc3ccc(Cl)cc3)nnc12	n	x	x	n	n	n
COc1ccc2c(c1)CCc1sc(NC(=O)c3ccc(C)cc3)nc1-2	n	n	n	n	n	n
COc1ccccc1-c1ocnc1C(=O)Nc1ccc(N2CCOCC2)cc1N1CCOCC1	50µM	n	n	n	u	n
COc1ccc(N2CCN(C(=O)/C=C/c3ccco3)CC2)cc1	32µM	n	n	n	n	n
CCOC(=O)/C(C#N)=C\c1cc(OC)c(OC)cc1[N+](=O)[O-]	n[0.501 µM]	7.5µM	n	u	11µM	n
COc1ccc(OC)c(S(=O)(=O)NCC(c2ccco2)N2CCc3ccccc32)c1 (centres undefined)	50µM	n	x	n	u	u
C=C1C2=CC(=O)OC(c3ccoc3)[C@]2(C)CCC1[C@]1(C)C=CC(=O)C(C)(C)C1CC(=O)OC (some centres undefined)	n[2.33 µM]	x	n	x	x	x
CN(CC(=O)Nc1ccc(Cl)c(C(F)(F)F)c1)C(=O)c1cccc2cccnc12	n[12.7 µM]	n	x	n	n	n
COc1ccc(N2C(=O)c3cc4ccccc4cc3C2=O)cc1	n	27µM	n	n	n	n
CCc1nn(CC(=O)NCCCN2CCOCC2)c(=O)c2cc3sccc3n12	n	n	n	n	n	n
COCCn1c2nc(=O)n(-c3ccccc3)c(=O)c-2nc2ccccc21	x	3.8µM	x	x	x	x
Cc1nc(SCc2nc3c(F)cccc3[nH]2)c2oc3ccccc3c2n1	x	x	x	n	79µM	x
O=C(CN1CCc2[nH]c3ccccc3c2C1)N1CCCCC1	n[12.7 µM]	n	n	n	n	n
COc1cc(/C=C2/C(=O)NN(c3ccc(Cl)cc3)C2=O)cc(Br)c1O	x	u	n	u	40µM	45µM
Cn1nc([N+](=O)[O-])nc1Oc1ccccc1N	n	n	n	n	n	n
COc1ccccc1N1C(=O)C2CC(C)=C(C)CC2C1=O (centres undefined)	n	n	n	n	n	n
SMILES	G9a inh	PLK1 PBD inh	Sfp PPTase inh	HP1b chromo inh	JMJD2A Tudor inh	BAZ2B block
Cc1ccc(Cn2c(=O)c3ccccc3n3c(-c4cccc(O)c4)nnc23)cc1	n	x	x	n	n	n
O=C1C(NS(=O)(=O)c2cccs2)=C(N2CCOCC2)C(=O)c2ccccc21	40µM	n	n	u	u	40µM
O=C(c1ccc2c(c1)OCO2)c1cn(Cc2ccc(Cl)cc2)c2ccc(F)cc2c1=O	n	x	x	n	n	n
CC(C)(C)n1nnnc1C1c2ccccc2C(=O)N1CCc1c[nH]c2ccccc12 (centres undefined)	x	n	x	x	x	x
O=C(Cc1ccccc1)NCc1n[nH]c(=S)n1-c1ccccc1	u	27µM	n	u	n[11.4 µM]	n
COC(=O)CCC/C=C1/SCC(NC(=O)c2ccccc2)C1O (centres undefined)	n	n	n	n	n	n
OC(c1ccccc1)(c1ccccc1)C1CCN(C(=S)NC2CCCC2)CC1	40µM	n	n	n	n	n
CN1c2ccccc2N(C)C1(C)c1cccc2ccccc12	1.4µM	n	u	u	45µM	u
CCc1noc(C)c1C(=O)N1CCN(c2cccc(Cl)c2)CC1	x	n	x	x	x	x
COc1cccc(CN2c3ccccc3-c3nc(SCC(=O)Nc4cccc(C)c4)ncc3S2(=O)=O)c1	n	x	x	n	n	n
Cc1ccc(CN2CC(C(=O)Nc3cc(S(C)(=O)=O)ccc3Cl)CC2=O)cc1 (centres undefined)	u	n	n	n	n	50.1µM
Cc1ccc(/C=C2\SC(=O)N(CCNC(=O)C3CSC4(C)CCC(=O)N34)C2=O)cc1 (centres undefined)	35.5µM	n	x	n	n	n
Cc1ccc(C)c(Nc2nc3ccccc3n3cnnc23)c1	n	n	n	n	n	n
O=S(=O)(NCCCCNS(=O)(=O)c1c(F)cccc1F)c1ccc2c(c1)OCCO2	n[2.33 µM]	x	x	n	n	n
Cc1cccc(NC(=O)CSc2nnc(-c3ccco3)c(-c3ccco3)n2)c1C	n[0.501 µM]	15µM	32µM	u	50µM	35µM
Cc1cc(C)c(CN2CCN(CCCn3ccc(NC(=O)OCc4ccccc4)nc3=O)CC2)c(C)c1	x	n	x	n	n	x
CCOC(=O)c1cccc2c1N[C@@H](c1ccc(F)cc1)[C@H]1CC=C[C@@H]21	10µM	x	x	u	40µM	u
CCOc1ccc2nc(NS(=O)(=O)c3ccc4c(c3)n(C)c(=O)n4C)sc2c1	u	n	n	n	n	56µM
CCC(CO)Oc1cc(NC(=O)c2cccc(Cl)c2)c2ncn(C(C)C)c2c1 (centres undefined)	n[0.501 µM]	n	x	n	u	79.4µM
O=C(Nc1ccc(Cl)c(S(=O)(=O)N2CCCCC2)c1)c1ccncc1	56µM	n	x	n	n	n
CCOC(=O)C1(c2ccccc2)SC(C(=O)OCC)(c2ccccc2)S1 (centres undefined)	x	21µM	x	x	x	x
COc1ccc(-c2nn(-c3ccccc3)cc2C2NC(=O)NC(C)=C2C(=O)OC(C)C)cc1Cl (centres undefined)	u	x	x	n	n	n
CCCCn1c(N2CCC(Cc3ccccc3)CC2)nc2c1c(=O)[nH]c(=O)n2C	u	n	u	u	50µM	u
CC(C)Sc1ncc(Cl)c(C(=O)Nc2nc3ccc(S(C)(=O)=O)cc3s2)n1	n	x	x	n	n	n
Nc1ncnc2c1[nH]c(=S)n2C1OC(CO)C(O)C1O (centres undefined)	x	x	x	n	u	x
Cc1cccc(-c2nc(CCNC(=O)Cc3ccccc3)cs2)c1	n	x	x	n	n	n

Assay outcomes: PubChem BioAssay, National Center for Advancing Translational Sciences (NCATS)
